This is part of a sample that, as a whole, favours compounds with a hit. Of some 83,000 tested, about 20% had one in any assay.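 Growth was measured after 48 h exposure to one concentration of compound in 96-well plates. Values under 10 count as active.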 Values without a mark were called inactive. Active and inactive are the calls of the source.
Tests used:
Test in all cases: NCI-60 one-dose screen, 48 h (100 = growth as untreated, 0 = no growth, -100 = all killed)
Settings in all cases: 10 µM
RPMI-8226 leukemia = system: RPMI-8226 leukemia
OVCAR-8 ovarian = system: OVCAR-8 ovarian
OVCAR-5 ovarian = system: OVCAR-5 ovarian
OVCAR-4 ovarian = system: OVCAR-4 ovarian
SK-OV-3 ovarian = system: SK-OV-3 ovarian
IGROV1 ovarian = system: IGROV1 ovarian
OVCAR-3 ovarian = system: OVCAR-3 ovarian
HS 578T breast = system: HS 578T breast
NCI/ADR-RES ovarian = system: NCI/ADR-RES ovarian
T-47D breast = system: T-47D breast
BT-549 breast = system: BT-549 breast
MDA-MB-435 melanoma = system: MDA-MB-435 melanoma
SW-620 colon = system: SW-620 colon
MCF7 breast = system: MCF7 breast
HCT-116 colon = system: HCT-116 colon
HCC-2998 colon = system: HCC-2998 colon
KM12 colon = system: KM12 colon

Structure (SMILES)	growth (RPMI-8226 leukemia)	growth (OVCAR-8 ovarian)	growth (OVCAR-5 ovarian)	growth (OVCAR-4 ovarian)	growth (SK-OV-3 ovarian)	growth (IGROV1 ovarian)	growth (OVCAR-3 ovarian)	growth (HS 578T breast)	growth (NCI/ADR-RES ovarian)	growth (T-47D breast)	growth (BT-549 breast)	growth (MDA-MB-435 melanoma)	growth (SW-620 colon)	growth (MCF7 breast)	growth (HCT-116 colon)	growth (HCC-2998 colon)	growth (KM12 colon)
C#Cc1ccc(-n2c(/C=C/c3ccc(O)c(OC)c3)nc3ncccc3c2=O)cc1	83.5%	97.1%	108%	80.8%	107%	95.6%	100%	104%	109%	91.1%	95.5%	71.2%	102%	89.1%	97.4%	112%	
CCN1CCCC1CNC(=O)c1ncc(-c2ccc(C(F)(F)F)cc2)c(NC2CCCCCC2)n1 (stereo not given)	58.9%	74%	101%	78%	89.9%	77%	79.5%	92.1%	89.7%	78.9%	99.2%	72.6%	96.2%	43.6%	54.9%	72.4%	75.3%
CCOC(=O)c1ccc(NC(=O)Nc2ncc(Cl)cc2Cl)cc1	94.5%	97.7%	101%	104%	100%	115%	150%	132%	101%	73.4%	106%	90.8%	102%	97.8%	83.9%	96.2%	102%
Nc1nc(Nc2ccccc2)n[nH]1	97%	98.1%	103%	103%	104%	97.7%	119%	119%	96.6%	91.7%	88.8%	99.2%	107%	95.8%	97.7%	98.1%	107%
O=C1C(c2ccccc2)C2C=CC(C2)N1O (stereo not given)	81%	104%	119%	116%	106%	108%	112%	105%	112%	92.1%	136%	107%	109%	104%	104%	103%	108%
CC(C)(C)c1ccc(N2CSC(=S)N(c3ccc(C(C)(C)C)cc3)C2)cc1	76.5%	107%	101%	98.3%	94.1%	55.3%	109%	112%	96.1%	81.4%	98.9%	99.7%	106%	91.7%	91.8%	96.4%	96.7%
O=S(=O)(NCCCNc1nccc(-c2c(-c3ccc(F)cc3)nc3sccn23)n1)c1ccc(F)cc1	32.1%	17.7%	62.7%	57.5%	59.7%	18.6%	55.4%	66.8%	31.3%	-2.52% (active)	52.8%	20.6%	47.1%	32.8%	28.9%	37.6%	27.8%
Cc1ccc2oc3nc(C)c(C(=O)NCc4ccccc4)cc3c(=O)c2c1	86.1%	92.5%	86.8%	85.3%	116%	103%	99.7%	106%	63.4%	63.5%	95.1%	65.5%	77.5%	45.6%	60.6%	35.4%	28.6%
COc1cc(/C=C2\CCCC3=C2N=C2SC=NN2C3c2cc(OC)c(OC)c(OC)c2)cc(OC)c1OC (stereo not given)	-22.5% (active)	9.84% (active)	91.9%	47%	57.4%	29%	29.3%	42.8%	18.5%	61.4%	37.9%	-13.2% (active)	18.5%	27.4%	-23.5% (active)	4.77% (active)	-23.5% (active)
COc1ccc(-c2nn(-c3cccc(NC(=O)c4cc(C(F)(F)F)cc(C(F)(F)F)c4)c3)cc2-c2ccncc2)cc1Cl	47.7%	66.4%	87.4%	76.4%	75.2%	77.2%	54.1%	71.5%	59.9%	51.5%	87.3%	6.11% (active)	79.2%	54.2%	57.6%	71.1%	48.8%
CCCCCCCCCCCCCCCC(=O)OC1[C@@H](OC(=O)CCCCCCCCCCCCCCC)[C@@H](C(=O)N[C@@H](CCCCN)C(=O)OC)O[C@H]1n1cnc2c(=O)[nH]c(NC(=O)C(C)C)nc21 (stereo not given in full)	92.5%	87%	108%	120%	99.4%	91.8%	105%	107%	102%	88.2%	105%	99.6%	104%	96.4%	85.4%	101%	95%
COc1cc(/C=C/C(=O)c2ccc(Cl)cc2)ccc1OS(=O)(=O)c1ccc(C)cc1	-16.7% (active)	83.8%	111%	92.5%	96.8%	97.9%	80.7%	129%	81.4%	76.8%	134%	81.2%	6.82% (active)	11.2%	12.9%	112%	81.2%
COc1ccc2c(c1)C(=O)c1c-2c(OCCN(C)C)nc2ccccc12	17.4%	14.3%	63%	44.1%	61%	-18.7% (active)	30.4%	41%	22.8%	48.2%	85.4%	33.3%	-7.66% (active)	6.19% (active)	10.4%	44.9%	23.1%
O=C(O)CC(Cl)C(Cl)CC(=O)O (stereo not given)	99.2%	102%	106%	104%	98.1%	106%	106%	115%	102%	99.6%	97.5%	93.8%	103%	105%	111%	110%	101%
N#Cc1cccc(OCc2nc(N)nc(N)c2-c2ccc(Cl)c(Cl)c2)c1	60.1%	19.3%	35.6%	88.3%	39%	17.8%	38.5%	49.7%	34.1%	71.5%	40.1%	21.3%	17.9%	28.5%	12.1%	29.8%	25.2%
COc1ccc(-c2nc3ncccn3c2-c2nnc(-c3ccsc3C)o2)cc1	86.9%	25.2%	102%	25.7%	54.4%	94.7%	55.4%	56.4%	61.1%	92.1%	63.6%	94.6%	94.6%	77.1%	88.9%	102%	98.6%
COc1ccc(-c2nc3sc(-c4ccccc4)c(-c4ccccc4)n3c2/C=C/C(=O)c2ccccn2)cc1	45.7%	67.9%	115%	43.7%	103%	82.6%	81.3%	80.6%	85.9%	63.9%	85.5%	90.6%	91%	62%	67.2%	90.9%	83.6%
COc1cc(Cl)cc(-c2nn(-c3cccc(NC(=O)Nc4cc(C(F)(F)F)cc(C(F)(F)F)c4)c3)cc2-c2ccncc2)c1	-17.5% (active)	-2.46% (active)	21.6%	11.9%	6.84% (active)	23%	-1.62% (active)	5.82% (active)	2.37% (active)	6.56% (active)	6.61% (active)	-19.5% (active)	7.18% (active)	3.81% (active)	-4.6% (active)	9.5% (active)	12.2%

From PubChem BioAssay (NCI)
